Measured values reported in PubChem BioAssay AID1159580 (chemical genetic matrix, 2015).
The campaign covered roughly 5,500 compounds. About 2,000 (36%) were called active. Not shown: some 18% with an inconclusive outcome. No stated cut-off is given here; in the data, active means normalized growth mostly below about 0.91 (no sharp cut-off); inconclusive means no clear call, values can overlap the other calls; inactive means mostly above about 0.92. This is one part of the list.

Assay: chemical genetic growth profiling, strain panel (AID 1159580);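 further: tested at 20 µM; growth read once vehicle control cultures reached saturation at 30 °C; 1 = growth at the plate median or of vehicle wells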
Details: S. cerevisiae deletion strains, growth OD
[1] = locus YER002W, strain NOP16, stronger effect = lower value
[2] = locus YNL175C, strain NOP13, stronger effect = lower value
[3] = locus YNL197C, strain WHI3, stronger effect = lower value
[4] = locus YNL224C, strain SQS1, stronger effect = lower value
[5] = locus YOR083W, strain WHI5 (second series), stronger effect = lower value

Measured: normalized growth

NS(=O)(=O)c1cccc2c1c([N+](=O)[O-])cc1nc(O)c(O)nc12
inactive: locus YAL013W, strain DEP1, stronger effect = lower value 1 | locus YAL040C, strain CLN3, stronger effect = lower value 1.08 | locus YCL061C, strain MRC1 (second series), stronger effect = lower value 0.998 | locus YDR363W, strain ESC2, stronger effect = lower value 1.01 | [1] 0.999 | locus YGR078C, strain PAC10, stronger effect = lower value 0.995 | locus YMR307W, strain GAS1, stronger effect = lower value 0.997 | [2] 0.989 | [3] 1.01 | [4] 1 | locus YNL322C, strain KRE1, stronger effect = lower value 0.998 | [5] 1.01 | locus YPL055C, strain LGE1, stronger effect = lower value 1

O=[N+]([O-])c1cccc2c(Br)[nH]nc12
inactive: locus YAL021C, strain ccr4, stronger effect = lower value 0.955 | locus YAL026C, strain drs2, stronger effect = lower value 0.993 | locus YAL030W, strain snc1, stronger effect = lower value 0.984 | locus YBL061C, strain skt5, stronger effect = lower value 0.982 | locus YBR009C, strain hhf1, stronger effect = lower value 1.01 | locus YBR023C, strain chs3, stronger effect = lower value 0.992 | locus YBR171W, strain sec66, stronger effect = lower value 0.972 | locus YBR231C, strain swc5, stronger effect = lower value 0.997 | locus YBR279W, strain paf1, stronger effect = lower value 0.992 | locus YCL011C, strain gbp2, stronger effect = lower value 0.976 | locus YCL016C, strain dcc1, stronger effect = lower value 0.996 | locus YCL061C, strain MRC1, stronger effect = lower value 0.983 | locus YCL069W, strain vba3, stronger effect = lower value 0.972 | locus YCR088W, strain abp1, stronger effect = lower value 0.986 | locus YDL005C, strain med2, stronger effect = lower value 0.977 | locus YDL040C, strain nat1, stronger effect = lower value 0.99 | locus YDR001C, strain nth1, stronger effect = lower value 0.984 | locus YDR069C, strain doa4, stronger effect = lower value 0.965 | locus YDR137W, strain rgp1, stronger effect = lower value 0.942 | locus YDR150W, strain NUM1, stronger effect = lower value 0.961 | locus YDR159W, strain sac3, stronger effect = lower value 1.07 | locus YDR195W, strain ref2 1.09 | locus YDR297W, strain sur2, stronger effect = lower value 0.977 | locus YDR334W, strain swr1, stronger effect = lower value 0.956 | locus YDR335W, strain msn5, stronger effect = lower value 0.975 | locus YDR392W, strain spt3, stronger effect = lower value 0.852 | locus YEL003W, strain gim4, stronger effect = lower value 0.978 | locus YEL037C, strain rad23, stronger effect = lower value 0.99 | locus YEL061C, strain CIN8 (second series), stronger effect = lower value 0.987 | [1] 0.975 | locus YER015W, strain faa2, stronger effect = lower value 0.973 | locus YER016W, strain bim1, stronger effect = lower value 0.998 | locus YER111C, strain swi4, stronger effect = lower value 0.998 | locus YER155C, strain BEM2 (second series), stronger effect = lower value 0.948 | locus YFR010W, strain ubp6, stronger effect = lower value 0.972 | locus YGL167C, strain pmr1, stronger effect = lower value 0.99 | locus YGL173C, strain kem1, stronger effect = lower value 0.983 | locus YGL227W, strain vid30, stronger effect = lower value 0.993 | locus YGL240W, strain doc1, stronger effect = lower value 0.996 | locus YGL253W, strain hxk2, stronger effect = lower value 0.988 | locus YHR013C, strain ard1, stronger effect = lower value 1.03 | locus YHR027C, strain rpn1, stronger effect = lower value 0.974 | locus YHR030C, strain SLT2, stronger effect = lower value 0.933 | locus YHR079C, strain IRE1, stronger effect = lower value 0.937 | locus YHR142W, strain chs7, stronger effect = lower value 0.901 | locus YJL092W, strain hpr5, stronger effect = lower value 0.969 | locus YJL095W, strain BCK1 (second series), stronger effect = lower value 0.977 | locus YJL095W, strain BCK1, stronger effect = lower value 0.911 | locus YJL115W, strain asf1, stronger effect = lower value 0.985 | locus YJL129C, strain trk1, stronger effect = lower value 0.988 | locus YJL154C, strain vps35, stronger effect = lower value 0.983 | locus YJL164C, strain tpk1, stronger effect = lower value 0.932 | locus YJL166W, strain qcr8, stronger effect = lower value 0.952 | locus YJL187C, strain SWE1, stronger effect = lower value 0.98 | locus YJR066W, strain TOR1, stronger effect = lower value 0.882 | locus YKL160W, strain elf1, stronger effect = lower value 0.916 | locus YKR026C, strain gcn3, stronger effect = lower value 0.988 | locus YKR091W, strain srl3, stronger effect = lower value 0.976 | locus YLL001W, strain dnm1, stronger effect = lower value 0.977 | locus YLL026W, stronger effect = lower value 0.98 | locus YLL041C, strain sdh2, stronger effect = lower value 0.976 | locus YLR027C, strain aat2, stronger effect = lower value 0.972 | locus YLR113W, strain HOG1, stronger effect = lower value 1.04 | locus YLR221C, strain rsa3, stronger effect = lower value 0.937 | locus YLR258W, strain gsy2, stronger effect = lower value 0.994 | locus YLR262C, strain YPT6 (second series), stronger effect = lower value 0.986 | locus YLR320W, strain mms22, stronger effect = lower value 0.99 | locus YLR342W, strain FKS1, stronger effect = lower value 0.987 | locus YLR357W, strain rsc2, stronger effect = lower value 1.02 | locus YLR370C, strain arc18, stronger effect = lower value 0.986 | locus YLR384C, strain iki3, stronger effect = lower value 0.987 | locus YML120C, strain ndi1, stronger effect = lower value 0.94 | locus YMR058W, strain fet3, stronger effect = lower value 0.942 | locus YMR125W, strain sto1, stronger effect = lower value 1.01 | locus YMR129W, stronger effect = lower value 0.99 | locus YMR205C, strain PFK2, stronger effect = lower value 1.05 | locus YMR231W, strain pep5, stronger effect = lower value 0.994 | locus YNL071W, strain lat1, stronger effect = lower value 0.982 | [2] 0.972 | locus YNL183C, strain NPR1, stronger effect = lower value 0.873 | [3] 1.01 | locus YNL209W, strain ssb2, stronger effect = lower value 0.973 | [4] 0.982 | locus YNL322C, strain KRE1 (second series), stronger effect = lower value 0.994 | locus YNR049C, strain mso1, stronger effect = lower value 0.977 | locus YOR001W, strain rrp6, stronger effect = lower value 0.928 | locus YOR070C, strain gyp1, stronger effect = lower value 0.984 | locus YOR080W, strain dia2, stronger effect = lower value 0.987 | [5] 0.991 | locus YOR231W, strain MKK1, stronger effect = lower value 0.929 | locus YOR265W, strain rbl2, stronger effect = lower value 0.982 | locus YOR270C, strain vph1, stronger effect = lower value 0.804 | locus YOR290C, strain snf2, stronger effect = lower value 0.919 | locus YPL106C, strain sse1, stronger effect = lower value 0.979 | locus YPL240C, strain hsp82, stronger effect = lower value 0.979 | locus YPL256C, strain CLN2, stronger effect = lower value 0.97
active: locus YNL248C, strain rpa49, stronger effect = lower value 0.871 | locus YOR083W, strain WHI5, stronger effect = lower value 0.881 | locus YOR106W, strain vam3, stronger effect = lower value 0.863 | locus YPL051W, strain arl3, stronger effect = lower value 0.899 | locus YPL078C, strain atp4, stronger effect = lower value 0.874
